From PubChem
Only some compounds are listed: those with a hit (about 3.5% of all), similar ones and a draw of the others.
PG9 Ab binder: PG9 antibody binding by small molecule. hit rate 0.43% among 360,000. TR-FRET gp120-PG9 antibody binding. inhibition, % at 6.7 µM; in the data active = inhibition above about 8.5%
rCAG binder: binds r(CAG) RNA repeats. r(CAG) RNA repeat, TO-PRO-1 dye displacement fluorescence. inhibition, % at 3 µM. hit rate 1.3% among 370,000. AID 651821;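 active = inhibition above the plate cutoff, the mean of all test compounds on that plate plus 3 SD, cut at about 35% in these data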;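 also: 0% = DMSO alone and 100% = 100 µM mitoxantrone as full dye displacement; higher means more dye released from RNA so lower well fluorescence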
DNMT1 block: blocks human DNA methyltransferase DNMT1; hit rate 0.83% among 360,000; inhibition (reported as % activation of signal), % at 10 µM; P26358; DNMT1 molecular beacon, Hinp1I cleavage, fluorescence; in the data active = inhibition above about 50%
UHRF1 MBD2 ctr: human UHRF1 methylated DNA binding inhibitors; hit rate 0.75% among 370,000; UHRF1 binding to methylated oligo, TR-FRET; Q96T88; inhibition, % at 4.4 µM; AID 687016; in the data active = inhibition above about 21%;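 also: UHRF1 SRA domain binding a hemimethylated CpG hairpin DNA probe; 0% = median of test compound wells and 100% = reference inhibitor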
MBD2 DNA inh: blocks human MBD2 binding to methylated DNA. Q9UBB5. TR-FRET, MBD2 binding to methylated oligonucleotide. inhibition, % at 4.4 µM. hit rate 0.31% among 370,000; in the data active = inhibition above about 13%
Target sequence (Q9UBB5 whole entry, looked up): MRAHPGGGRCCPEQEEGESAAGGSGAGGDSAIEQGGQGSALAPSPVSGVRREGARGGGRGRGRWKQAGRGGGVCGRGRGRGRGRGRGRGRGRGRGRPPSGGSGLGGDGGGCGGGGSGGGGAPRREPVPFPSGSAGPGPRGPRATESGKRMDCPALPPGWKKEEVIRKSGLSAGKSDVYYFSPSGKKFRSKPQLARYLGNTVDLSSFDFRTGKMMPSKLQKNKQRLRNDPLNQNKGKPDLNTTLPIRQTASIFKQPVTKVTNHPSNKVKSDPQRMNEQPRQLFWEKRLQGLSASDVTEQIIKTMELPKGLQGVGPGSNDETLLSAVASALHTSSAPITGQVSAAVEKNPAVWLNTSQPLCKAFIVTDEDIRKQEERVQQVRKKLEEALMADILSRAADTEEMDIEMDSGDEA
LEDGF integ inh: blocks HIV-1 LEDGF/p75-dependent DNA integration; TR-FRET IN-LEDGF/p75 DNA integration, Eu/Cy5; inhibition, % at 3.7 µM; hit rate 0.64% among 370,000;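 active = inhibition above the screen-wide mean plus 3 SD, cut at about 13% in these data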;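 also: signal is the Cy5 over europium emission ratio at 671 and 618 nm; 0% = plate median of compound wells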
rCAG binder conf: r(CAG) RNA repeat binding, confirmation. AID 652065. hit rate 70% among 4,300. TO-PRO-1 dye displacement fluorescence. inhibition, % at 3 µM. shares compounds with rCAG binder;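 active = inhibition above a per-plate cutoff, the mean inhibition of sample wells plus 3 SD, cut at about 35% in these data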;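 also: loss of TO-PRO-1 fluorescence as compound displaces dye from 1x1 AA loop RNA; 0% = DMSO only wells and 100% = 100 µM mitoxantrone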
DNA CAG counter: DNA CAG dye complex inhibition counter-screen; hit rate 94% among 4,300; shares compounds with rCAG binder; inhibition, % at 3 µM; AID 652068; d(CAG) DNA oligo TO-PRO-1 dye displacement, fluorescence;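 active = inhibition above its plate's cutoff, the mean test-well inhibition plus 3 SD, cut at about 4.8% in these data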;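 also: 0% = DNA dye mix with DMSO and 100% = 100 µM mitoxantrone; hits displace the dye from DNA and so lower well fluorescence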
DNA CAG DR: DNA CAG dye complex inhibition, dose response counter-screen; shares compounds with rCAG binder; DNA CAG/GTC duplex TO-PRO-1 dye displacement fluorescence; IC50, µM; hit rate 20% among 250; AID 686960; in the data active = IC50 below about 10 µM
* hit, by the source's call; i = inactive; . = no result shown.

SMILES	PG9 Ab binder	rCAG binder	DNMT1 block	UHRF1 MBD2 ctr	MBD2 DNA inh	LEDGF integ inh	rCAG binder conf	DNA CAG counter	others
O=C(Nc1ccc(F)c(Cl)c1)C1Cc2c(-c3ccccc3Oc3ccccc3)ccnc2O1 (stereo unspecified)	-3	7	-11	0	-2	-1	.	.
Cc1ccc(S(=O)(=O)Oc2cccc(/C=N/Nc3ccc(C(=O)O)cc3)c2)cc1	-2	74*	-3	1	0	0	58*	17*
CC(=O)Nc1ccc(S(=O)(=O)NCCC(=O)Nc2ncccc2C)cc1	-2	-1	-1	-2	1	2	.	.
CC(C)N1Cc2nnn(Cc3ccccc3)c2-c2cc(N3CCCC3)ccc2S1(=O)=O	.	7	.	-1	0	0	.	.
COC(=O)[C@]12C[C@H](CC(=O)NCc3cccs3)C(=O)N(Cc3ccc(Cl)cc3Cl)C1=C[C@H](C(C)C)O[C@@H]2C1CC1	.	4	.	-1	-4	-2	.	.
Cc1ccc(S(=O)(=O)N2[C@@H](c3cccc(Cl)c3)C(C(=O)O)=CC[C@H]2c2ccc3c(c2)OCO3)cc1	1	67*	1	-1	3	0	69*	31*
O=C(Nc1ccccc1C(=O)Nc1ccccc1C(=O)O)c1ccccc1	1	73*	-4	1	-2	5	66*	26*
O=C(O)COc1ccccc1/C=C1\C(=O)Nc2ccc(Br)cc21	-3	43*	5	0	-6	-2	26	5.7*
COc1ccc([C@@H]2CC=C(C(=O)O)[C@H](c3ccc(C)cc3)N2S(=O)(=O)c2ccc(C)cc2)cc1OC	-2	40*	3	3	-4	1	36*	7.8*
COc1cc(S(=O)(=O)N2CC(=O)Nc3ccccc32)ccc1NC(C)=O	-2	5	-5	-2	-5	4	.	.
COc1ccc(N(CC(=O)Nc2cccc(C(F)(F)F)c2)S(=O)(=O)c2c(C)[nH]c(=O)[nH]c2=O)cc1	0	37*	3	-1	-3	1	33	8.3*
O=C(C[C@H]1C/C=C/CC[C@@H](Cc2ccc(F)cc2)C(=O)OC[C@H](c2ccccc2)NC1=O)NCCO	0	-7	5	-5	-5	1	.	.
O=C(CCN1C(=O)/C(=C/c2cccs2)SC1=S)Nc1cccc(C(=O)O)c1	-2	60*	2	1	0	-1	52*	18*
Nc1nc2c(nnn2Cc2ccc(Cl)c(Cl)c2)c(=O)[nH]1	0	7	9	1	2	-1	.	.
CCOC(=O)C1=CCC(c2ccc(Cl)cc2)N(S(=O)(=O)c2ccc(C)cc2)C1 (stereo unspecified)	-1	5	2	-2	-2	-2	.	.
COC(=O)c1ccc(N)cc1O	-3	0	1	-2	0	0	.	.
COc1ccccc1NS(=O)(=O)c1cc(C(=O)Nc2ccc(S(=O)(=O)Nc3onc(C)c3C)cc2)ccc1C	0	70*	4	6	3	0	78*	30*	DNA CAG DR=i
Cc1ccc(-c2cc(C(=O)Nc3ccc(S(=O)(=O)Nc4onc(C)c4C)cc3)[nH]n2)c(O)c1	-1	84*	-8	-2	-6	3	78*	44*
COc1ccccc1/C=C1\SC(=S)N(NS(=O)(=O)c2ccccc2)C1=O	-3	69*	1	16	2	3	69*	22*
O=C(O)c1ccc(COc2ccccc2/C=C2/NC(=O)N(c3cccc(Cl)c3)C2=O)cc1	-1	27	0	2	-1	5	.	.
CC(=O)Nc1c(C(=O)Nc2ccc3c(c2)OCO3)oc2ccccc12	0	0	0	-1	-2	-6	.	.
CC(C)=CCc1c(O)cc2oc3c(CC=C(C)C)c(O)c(O)c(CC=C(C)C)c3c(=O)c2c1O	1	72*	5	1	-3	-4	67*	47*
O=C(N/N=C1/CCSC1)c1cc(Br)ccc1O	-2	41*	-8	-4	-10	0	16	7.3*
